# A selection: hits, their analogues and other compounds. The true share with any hit is near 7.3%.
# FLuc counter = counter-screen for miR-21 project: firefly luciferase inhibitors or activators. P08659. purified FLuc, Km substrates, luminescence inhibition. Potency, µM (top dose mostly 57.5 µM), without a hit: at the highest dose activity change, negative = inhibition, usual class: inhibitors. hit rate 6.9% among 360,000. AID 588342;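 note: plate controls were vehicle for no effect and reference inhibitor for full effect; nearly all actives have a fitted effect of over 55% in size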
# Target sequence (P08659 whole entry, looked up): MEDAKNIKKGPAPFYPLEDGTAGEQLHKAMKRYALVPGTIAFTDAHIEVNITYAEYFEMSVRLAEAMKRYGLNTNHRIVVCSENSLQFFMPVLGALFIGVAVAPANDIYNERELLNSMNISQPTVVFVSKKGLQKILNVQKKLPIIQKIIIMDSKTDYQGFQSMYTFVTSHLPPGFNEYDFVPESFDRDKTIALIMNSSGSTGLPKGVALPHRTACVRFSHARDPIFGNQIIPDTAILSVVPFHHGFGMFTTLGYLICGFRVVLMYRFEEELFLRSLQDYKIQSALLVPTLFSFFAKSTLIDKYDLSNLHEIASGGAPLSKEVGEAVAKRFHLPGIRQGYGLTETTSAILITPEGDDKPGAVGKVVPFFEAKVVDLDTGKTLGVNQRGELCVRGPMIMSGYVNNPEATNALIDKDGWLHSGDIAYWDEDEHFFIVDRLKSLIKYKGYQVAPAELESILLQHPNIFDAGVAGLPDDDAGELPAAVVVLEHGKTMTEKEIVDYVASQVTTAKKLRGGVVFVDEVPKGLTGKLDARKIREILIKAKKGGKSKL
#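 Biochemical qHTS of compounds, final roughly 60 µM downward over six points, against 10 nM purified firefly luciferase using Km concentrations of substrates (10 uM D-luciferin, 10 uM ATP) in Tris acetate pH 7.5 buffer; luminescence output.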
# KinaseGlo FLuc = blocks Kinase-Glo luciferase, a counter-screen artifact. AID 1379. Kinase-Glo luciferase, ATP luminescence, 8 min. Q27757. hit rate 0.28% among 200,000. Potency, µM (highest dose often 38.3 µM), without a hit: at the top dose activity change, negative = inhibition, hits mostly inhibitors; note: % is set by controls: 0 for no effect and ±100 for the full control effect; nearly all actives have a fitted effect of over 60% in size
#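 Luminescence was the read-out, taken after 8-minute incubation at ambient temperature. Luciferase turned over luciferin with 10 uM ATP in imidazole pH 7.2 buffer containing KCl, MgCl2, Tween 20 and BSA.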
# Rab9 promoter act = activates the Rab9 promoter. Huh7 Rab9 promoter-luciferase reporter, luminescence, 24 h. Potency, µM (highest dose often 9.22 µM), without a hit: at the top dose activation, negative = inhibition, hits mostly activators. hit rate 2.8% among 320,000. AID 485297; note: % of control where 0% means no effect; nearly all actives have a fitted effect of over 60% in size
#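 Rab9 promoter-driven luciferase in stably transfected Huh7 cells; 1500 cells/well rested 2 h, exposed to compound in DMSO for 24 h at 37 °C, 5% CO2. Luminescence read 10 min after adding luciferase reagent at ambient temperature.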
# SMN2 splice up = SMN2 splice variant enhancement. hit rate 2.8% among 210,000. Potency, µM (top dose mostly 46.1 µM), without a hit: top-dose activity change, positive = activation, actives largely listed as activators. HEK293 SMN2-luciferase splicing reporter, luminescence, 30-36 h; note: % of control where 0% means no effect; nearly all actives have a fitted effect of over 55% in size
#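 qHTS luciferase splicing reporter: luminescence rises when SMN2 exon 7 is included in transfected HEK293 cells. Compound exposure lasted 30-36 h at 37C, with 4.5 mM final sodium butyrate as control, followed by a ONE-Glo read.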
# NPC1 promoter act = NPC1 promoter activation; Huh7 NPC1 promoter luciferase reporter, 24 h; Potency, µM (titrated, usually from 9.22 µM), for inactives: at the highest dose activation, hits mostly activators; hit rate 2.4% among 320,000; AID 485313; note: % of control where 0% means no effect; nearly all actives have a fitted effect of over 60% in size
#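 Stable NPC1-promoter luciferase Huh7 line; cpd (DMSO) 24 h, 37 °C, 5% CO2; Amplite luciferase reagent 10 min RT; luminescence readout. qHTS format.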
# An asterisk follows results filed as active; ? = inconclusive; . = no result given; [ ] = another dose, or the depositor's remark. Calls come from the whole dose curve; as a rule, active = well fitted curve in the direction sought with a large enough effect; inconclusive = small, poorly fitted or top-dose-only effect, or another doubt; inactive = no such curve, though single readings can be large; an effect the other way counts as inactive or inconclusive. Potency is the fitted concentration of half-maximal effect.
SMILES,FLuc counter,KinaseGlo FLuc,Rab9 promoter act,SMN2 splice up,NPC1 promoter act
O=C1N=C(N2CCCCC2)SC1=C1CCCCC1,13.5µM*,-15.2%,2.82µM*,28.6%,?
Cc1ccc(Cn2cccc(C(=O)Nc3nc4ccc(C)cc4s3)c2=O)cc1,-10.9%,.,.,.,.
O=C(O)[C@@H]1[C@H](C(=O)O)[C@]2(Cl)C(Cl)=C(Cl)[C@@]1(Cl)C2(Cl)Cl,.,-5.6%[7.66 µM],.,-63.8%[9.22 µM],.
c1nc(N2CC2)c2cnn([C@@H]3CCCCO3)c2n1,.,-2.7%[7.66 µM],.,-11.3%[9.22 µM],.
N[C@H](Cc1c[nH]c2ccccc12)P(=O)(O)O,.,1.4%[7.66 µM],.,1.1%[9.22 µM],.
CCC1CN2CCc3cc(OC)c(OC)cc3C2CC1CC1NCCc2cc(OC)c(OC)cc21 (stereo unspecified),.,-0.2%,.,-86.4%,.
S=C=Nc1cccc2ccccc12,.,.,.,2.4%,.
COc1cc2c3cc1Oc1c(O)c(OC)cc4c1[C@@H](Cc1ccc(cc1)Oc1cc(ccc1O)C[C@H]3N(C)CC2)N(C)CC4,.,-5.6%[7.66 µM],.,-20.6%[9.22 µM],.
COc1ccc(-c2cc(=NCCC(=O)O)c3cc(C)ccc3o2)cc1,13.5µM*,1.2%,?,.,?
Cc1ccc(/C=C2/Sc3ccc(C(=O)N4CCC5(CC4)OCCO5)cc3NC2=O)cc1,15.1µM*,.,-1.7%,.,-2.7%
O=C1NC(=S)N(c2ccccc2)C(=O)/C1=C/c1ccco1,19µM*,.,-4.5%,.,-4.2%
O=C(O)c1cccc(N=Nc2c(O)[nH]c(=O)[nH]c2=O)c1,15.1µM*,.,26.7%,.,-3.8%
CC1=C/C(=N\NC(=S)NCCc2ccccc2)CC(C)(C)C1,21.3µM*,2.8%,29.1%,?,25.3%
COc1ccc2nc(NC(=O)CCc3nc(C4=CCN(C)CC4)no3)sc2c1,21.3µM*,1.9%,-2.5%,-6.4%,-1.7%
COc1ccc(N2C(=O)CS(=O)C(c3ccccc3)C2=O)cc1 (stereo unspecified),23.9µM*,-0.9%,12.2%,4.2%,12.4%
COc1ccc(-n2c(-c3ccc(C)cc3)nc3ccccc3c2=O)cc1,?,.,?,.,23.3%
CCN(CC)C(=O)c1ccc(NC(=O)c2cccc(F)c2)cc1,15.1µM*,-22.3%,18.5%,-0.5%,19.7%
COc1ccc(-c2nc3ccccc3c(=O)o2)cc1,1.2µM*,?,?,11.2µM*,?
CCCCC[CH2][Hg][S]C1=C2N=CNC2NC(N)=N1 (stereo unspecified),.,-5.0%[7.66 µM],.,-47.6%[9.22 µM],.
CN1C(=O)C(=Cc2ccc(N3CCCCC3)o2)C(=O)N(C)C1=S,?,0.0%,29.6%,3.3%,21.3%
Nc1c(C(=O)Nc2cccc(Br)c2)sc2nc3c(cc12)N1CCC3CC1,12µM*,.,.,-31.1%,.
O=P(O)(O)CCP(=O)(O)O,.,-1.3%[7.66 µM],.,-15.9%[9.22 µM],.
O=C1/C(=C\c2ccccc2)C[C@@]2(O)[C@H]3Cc4ccc(O)c5c4[C@@]2(CCN3CC2CC2)[C@H]1O5,.,.,.,-62.9%,.
O=S(=O)(O)/C(=C\c1ccccc1)c1ccccc1 (tested in a mixture with another compound),.,-5.4%[7.66 µM],.,-7.4%[9.22 µM],.
O=C(O)c1cccc(Cl)c1,.,.,.,5.5%,.
SMILES,FLuc counter,KinaseGlo FLuc,Rab9 promoter act,SMN2 splice up,NPC1 promoter act
Cc1cc(C(=O)CS(=O)(=O)c2ccc(F)cc2)cc(C)c1OC(=O)N(C)C,10.7µM*,?,2.82µM*,6.2%,3.98µM*
CN1C(=O)C(=Cc2ccc(N3CCCCCC3)cc2)C(=O)N(C)C1=O,19µM*,.,-0.1%,.,-3.2%
C=CCOC(C)=O,.,.,.,-8.7%,.
CCOc1ccc2nc(NC(=O)c3cccn(Cc4ccccc4C)c3=O)sc2c1,15.1µM*,.,.,.,.
Cc1nc(Cl)sc1C(=O)Nc1ccc2ccccc2c1,7.57µM*,-2.1%,?,12.6µM*,14.1%
Cn1nnc2cc(NC(=O)Nc3cccc(Cl)c3)ccc21,?,.,1.41µM*,.,2µM*
CCc1nnc(NC(=O)CCc2nc(C3=CCN(C)CC3)no2)s1,13.2%,-1.4%,-4.1%,-1.2%,1.2%
O=C(O)CSCC(=O)O,.,3.2%[7.66 µM],.,-1.2%[9.22 µM],.
Cc1ccc2nc(NC(=O)c3cccn(Cc4ccccc4F)c3=O)sc2c1,6.0%,.,.,.,.
COc1cccc(N2C(=O)/C(=C/c3ccc(C)o3)C(=O)NC2=S)c1,15.1µM*,.,8.9%,.,0.8%
O=C(O)[C@H](Cc1cnc[nH]1)N1C(=O)c2ccccc2C1=O,.,-1.2%[7.66 µM],.,-3.0%[9.22 µM],.
CCOc1ccccc1-n1c(O)c(C=Nc2ccc(N(CC)CC)cc2)c(=O)[nH]c1=O,19µM*,10.4%,-5.0%,-4.7%,9.0%
CN(C)C(=O)Cl,.,.,.,-1.6%,.
O=S(=O)(O)F,.,.,.,-19.3%,.
Nc1ccc(Oc2cccc(Oc3ccc(N)cc3)c2)cc1,19µM*,10.4%,-13.2%,-50.2%,-21.1%
CCCSc1ccc2nc(NC(=O)OC)[nH]c2c1,3.01µM*,-6.6%,17.1%,?,23.7%
CCOc1ccc(/C=C/C(=O)C(C(N)=O)=C2SCCS2)cc1,1.69µM*,-3.8%,?,-27.5%,?
CC1(C)CN=C(Nc2nc3ccccc3s2)S1,3.38µM*,-0.6%,0.631µM*,12.6µM*,1.78µM*
CN(C)CS/C(N)=N/[C@H](O)C(Cl)(Cl)Cl,.,-0.9%[7.66 µM],.,11.1%[9.22 µM],.
C[C@H]1C2C=C[C@H]1[C@@H](C(=O)O)[C@@H]2c1c2ccc(=O)c(O)c-2oc2c(O)c(O)ccc12,.,-8.0%[7.66 µM],.,-3.0%[9.22 µM],.
c1ccc(OCCSc2nc3ccccc3[nH]2)cc1,16.9µM*,0.8%,28.6%,?,?
Cc1c(C(c2ccc(Br)cc2)c2c(O)c3ccccc3oc2=O)c(=O)n(-c2ccccc2)n1C (stereo unspecified),12µM*,-1.0%,-7.4%,-12.3%,-5.0%
COc1ccc(-c2cc(=Nc3ccccc3)c3cc(C)ccc3o2)cc1,26.9µM*,-3.1%,20.8%,?,5.9%
Clc1ccc(C(c2ccccc2Cl)C(Cl)(Cl)Cl)cc1 (stereo unspecified),.,.,.,-1.1%,.
O=C1c2ccccc2C(=O)N1Cc1nc(-c2ccccc2)no1,?,-1.0%,-1.5%,9.9%,-0.8%
Fc1cccc(F)c1-c1nc(-c2ccc(Cl)cc2)no1,5.36µM*,.,2.82µM*,.,3.98µM*
CC1=C(O)C(=O)C=C2C1=CC=C1[C@]2(C)CC[C@@]2(C)C3C[C@](C)(C(=O)O)CC[C@@]3(C)CC[C@@]12C (stereo partly specified),.,-1.9%,.,-94.5%,.
